The list is not random: actives were taken first. Their share in the collection is about 2.2%.
ANO1 activ – TMEM16A chloride channel activators or potentiators, primary screen, cell-based, HTS. HEK293 TMEM16A/YFP-H148Q/I152L, iodide quench fluorescence; active compounds read low. B-score at 10 µM. actives 0.3% (n = 340,000). AID 623877, 2012;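 active = fluorescence-ratio B-score plate-corrected deviation score at least 3 library SD below zero, with starting fluorescence score within 5 deviations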;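 also: channel opened by trigger with iodide after compound preincubation; score built on the fluorescence ratio of max minus min over baseline; more negative score means more quench and so TMEM16A activation or potentiation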
CHO-K1 Ca antag – nonselective inhibitor or artifact in parental CHO-K1 cells; ATP-induced calcium, Fluo-8 fluorescence; actives 0.6% (n = 360,000); inhibition, % at 3 µM;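 active = inhibition above a per-plate cutoff, the plate's mean sample inhibition plus 3 SD, cut at about 24% in these data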;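 also: 0% = DMSO plus EC80 ATP and 100% = DMSO alone without ATP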
TMEM16A inh – TMEM16A chloride channel inhibitors, primary screen, cell-based, HTS. AID 588511, 2011. normalized B-score (activity score, 25-100; higher = stronger inhibition) at 10 µM. HEK293 TMEM16A/YFP iodide influx fluorescence, ionomycin. Anoctamin-1 (Mus musculus), Q8BHY3. actives 1.2% (n = 310,000);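 active = ratio plate-corrected score three or more library SD toward inhibition, starting fluorescence score within five deviations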;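 also: score derived from kinetic fluorescence span divided by baseline fluorescence per well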
M1 ag parental – counter-screen for M1 agonists: effect in parental CHO-K1 cells; Fluo-8 calcium fluorescence; scaled to maximal ATP response, vehicle zero; activation, % at 3 µM; actives 0.48% (n = 360,000); AID 602248, 2012; in the data active = activation above about 15%;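 also: untransfected CHO-K1 host cells lacking M1 receptor as counterscreen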
NTR1 ag – agonists of human NTR1, primary screen, imaging, U2OS cells, beta-arrestin-GFP, high content; Neurotensin receptor type 1 (Homo sapiens), P30989; actives 0.17% (n = 330,000); activation, % at 20 µM; NTR1-U2OS beta-arrestin-GFP spot imaging, agonist mode; AID 493036, 2011;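 active = activation at or above 40% of the spot to cytoplasm intensity ratio, with at least 20 cells analyzed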;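 also: 0% = DMSO without peptide and 100% = 100 nM NTR1 peptide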
Target sequence (P30989 whole entry, looked up): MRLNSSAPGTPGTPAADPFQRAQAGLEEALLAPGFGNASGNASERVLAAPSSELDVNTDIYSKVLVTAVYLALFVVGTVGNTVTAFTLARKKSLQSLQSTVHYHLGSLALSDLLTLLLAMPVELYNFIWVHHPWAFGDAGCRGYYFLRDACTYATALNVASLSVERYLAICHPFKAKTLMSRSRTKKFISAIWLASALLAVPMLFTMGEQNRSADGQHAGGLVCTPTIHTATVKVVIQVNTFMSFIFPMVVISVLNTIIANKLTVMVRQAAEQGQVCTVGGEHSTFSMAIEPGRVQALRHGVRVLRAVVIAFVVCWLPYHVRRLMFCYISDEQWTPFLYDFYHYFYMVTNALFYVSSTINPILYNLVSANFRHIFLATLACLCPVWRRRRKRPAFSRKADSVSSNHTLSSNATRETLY
M1 PAM parental – nonselective calcium activators in parental CHO-K1 cells, primary screen, counter-screen for M1 PAM project, cell-based, Fluo-8 calcium fluorescence, full deck, 1536-well; activation, % at 3 µM; AID 602247, 2012; actives 0.02% (n = 360,000); ATP EC20; 0% at ATP EC20, 100% at ATP max;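 active = activation above the run cutoff, the mean activation of all test compounds plus 3 SD, cut at about 40% in these data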;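 also: peak over basal fluorescence ratio in a 140 s read after ATP addition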
TMEM16A reconf – TMEM16A chloride channel inhibitors, confirmation, cell-based, re-confirmation; shares compounds with TMEM16A inh; HEK293 TMEM16A/YFP-H148Q, iodide quench fluorescence; ionomycin added to raise cell calcium; inhibition, % at 10 µM; actives 39% (n = 2,300);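 active = mean duplicate percent inhibition, scaled so buffer wells are 0 and the reference blocker 100, over three buffer SD above buffer mean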
TMEM16A Ca cntr – calcium mobilization in TMEM16A/YFP HEK293 cells, confirmation, counter-screen for TMEM16A inhibitor project; shares compounds with TMEM16A inh; Fluo4 calcium mobilization; calcium response (% of ionomycin), % at 10 µM; actives 2% (n = 2,300); AID 652231, 2013;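 active = duplicate-averaged calcium signal over 20% of the ionomycin maximum, relative to buffer baseline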;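 also: each well's signal is peak minus trough fluorescence divided by its pre-addition baseline; 0% = buffer wells and 100% = ionomycin wells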
YFP-HEK293 quench – iodide YFP quench changes in parental YFP-HEK293, counter-screen for TMEM16A inhibitor project, cell-based | shares compounds with TMEM16A inh | ionomycin | YFP ratio F(max-min)/F0 at 10 µM | 2,300 tested, under 10 active;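 active = yellow fluorescent protein signal ratio exceeding the buffer control mean by over 5 SD of those controls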;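 also: ratio is mean of duplicate wells from kinetic YFP trace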
ClC-1 rat inh – ClC-1 chloride channel inhibition, selectivity assay for TMEM16A inhibitor project, cell-based, voltage-dependent ClC-1; shares compounds with TMEM16A inh; CHO ClC-1-YFP, iodide influx fluorescence quench; iodide control reads 0, buffer control 100; ratio percent, % at 10 µM; 2,300 tested, under 10 active; AID 652236, 2013;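 active = duplicate-mean ratio percent above the mean of iodide-only control wells, which defines zero, plus 5 of their SD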;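 also: higher percent means stronger block of ClC-1 iodide influx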
Active calls of the source: *; i = inactive; · = no result shown.

SMILES | ANO1 activ | CHO-K1 Ca antag | TMEM16A inh | M1 ag parental | NTR1 ag | M1 PAM parental | TMEM16A reconf | TMEM16A Ca cntr | YFP-HEK293 quench | ClC-1 rat inh
CC1(C(=O)NS(=O)(=O)c2cccs2)CCN1C(=O)CC1CC1 (stereo not given) | · | -6 | · | 0 | · | 17 | · | · | · | ·
Cc1ccc(C)c(Cn2nnc(C(=O)Nc3ccc4c(c3)OCCO4)c2N)c1 | i | 19 | i | 14 | 4 | -25 | · | · | · | ·
CCCN(CC(=O)c1cc(C)n(C)c1C)S(=O)(=O)c1cccc(C(F)(F)F)c1 | i | 3 | 100* | -1 | 0 | 6 | i | i | -0.85 | -6
COC(=O)C1CCN(S(=O)(=O)c2ccc(OC)cc2)CC1 | i | -6 | 100* | 3 | -3 | 22 | i | i | -1.2 | -10
Cc1nc2ccc(F)cc2cc1C(=O)NC(C)C | i | -6 | 100* | 6 | -1 | 14 | i | i | -1 | -9
Nc1nc(CSc2nc3ccccc3s2)nc(N2CCOCC2)n1 | i | -5 | i | 1 | 0 | -2 | · | · | · | ·
O=C1C=CC(O)C2(CO)OC12 (stereo not given) | · | 0 | · | 0 | · | 5 | · | · | · | ·
O=C(NC1CCCC1)C1c2ccccc2OCC(=O)N1Cc1ccco1 (stereo not given) | · | -7 | · | 1 | · | -1 | · | · | · | ·
CCN(CC)S(=O)(=O)c1cccc(C(=O)Nc2ccc(C#N)cc2)c1 | i | -5 | 100* | 5 | -1 | 15 | i | i | -1.1 | -20
CC(=O)Nc1cc(-c2ccsc2)cn2c(-c3ccc(F)cc3)cnc12 | · | 7 | · | 0 | · | -4 | · | · | · | ·
O=C1NC[C@H](Cc2ccc(O)cc2)N(C[C@@H]2CCCN2C[C@H](Cc2ccc(O)cc2)N2C[C@H](Cc3ccccc3)N(CCc3ccccc3)C(=O)C2=O)C1=O | · | -20 | · | 0 | · | 2 | · | · | · | ·
CCOC(OCC)P(=O)(c1ccccc1)c1ccccc1 | i | -6 | i | 0 | 3 | 6 | i | i | -1.2 | -2
N#C/C(=N\Nc1cccc(C(F)(F)F)c1)C(=O)c1ccsc1 | i | 18 | 25* | 12 | 5 | 4 | 38%* | i | -1.1 | -19
COc1ccc(N(C)C2=NS(=O)(=O)c3ccccc32)cc1 | i | -19 | 100* | 2 | 1 | 0 | i | i | -1.1 | -2
CCc1ccc(C(=O)NNC(=O)CN2C(=O)NC3(CCCC3)C2=O)cc1 | i | 1 | · | 0 | -2 | 4 | · | · | · | ·
Cc1ccc(C2=C(O)c3ccccc3C(=O)C2=O)cc1 | i | -5 | i | -1 | 1 | -5 | · | · | · | ·
COc1ccc(N2CCN(C(=O)c3ccc(C)c(Cl)c3)CC2)cc1 | i | 29* | 25* | 0 | -1 | -3 | i | i | -1 | 0
CCN(CC)C(=O)C1=C(C)N(CCCN2CCCC2=O)C(=O)C(CC(=O)NC2CCCCC2)C1 (stereo not given) | · | 1 | · | 0 | · | 7 | · | · | · | ·
COc1ccc(Br)cc1C1=CC(=O)C[C@H](c2ccc(F)cc2)C1 | · | 6 | · | 0 | · | -5 | · | · | · | ·
CN(C)S(=O)(=O)c1cccc(COC(=O)c2cccnc2Cl)c1 | i | 19 | 25* | 17* | 1 | -9 | i | i | -0.93 | -10
O=C(Nc1nc(-c2ccc(F)c(F)c2)cs1)c1ccc(OCC2CCCO2)cc1 (stereo not given) | i | -7 | 25* | 2 | 2 | 19 | i | i | -1.2 | -7
CN(Cc1ccc(F)cc1)C(=O)c1cccc(S(=O)(=O)N2CCN(c3ccc(F)cc3)CC2)c1 | i | 5 | 25* | 8 | 1 | -16 | i | i | -1.4 | -9
CCOC(=O)[C@]12CCCC=C1N(Cc1ccco1)C(=O)[C@H](CC(=O)N1CCOCC1)C2 | · | -6 | · | 0 | · | 3 | · | · | · | ·
Cc1sc(NC(=O)C2CC(=O)N(Cc3ccco3)C2)nc1-c1ccccc1 (stereo not given) | · | -6 | · | 0 | · | 11 | · | · | · | ·
COc1ccc(NS(=O)(=O)c2cccc(C(=O)OCC(=O)Nc3cc(C)on3)c2)cc1 | i | 2 | i | 1 | 3 | 0 | · | · | · | ·
SMILES | ANO1 activ | CHO-K1 Ca antag | TMEM16A inh | M1 ag parental | NTR1 ag | M1 PAM parental | TMEM16A reconf | TMEM16A Ca cntr | YFP-HEK293 quench | ClC-1 rat inh
COc1cc(C(C2C(=O)CC(C)(C)CC2=O)C2C(=O)CC(C)(C)CC2=O)ccc1O | i | -13 | i | 2 | -2 | 7 | · | · | · | ·
O=C(Cc1cccs1)Nc1ccc(S(=O)(=O)Nc2ncccn2)cc1 | i | -11 | 25* | 0 | 0 | 16 | i | i | -1.1 | -6
CCOC(=O)Cc1csc(NC(=O)c2ccncc2)n1 | i | 4 | 100* | 1 | 0 | 12 | 19%* | i | -0.85 | -10
CC(C)Cn1c(N)c(C(=O)COC(=O)c2ccc(F)cc2)c(=O)n(C)c1=O | i | -12 | i | 9 | 4 | 14 | · | · | · | ·
CCCC(=O)N1CCC(Cc2ccccc2)CC1 | i | 17 | i | 0 | 0 | -12 | · | · | · | ·
CC[N+](CC)=N/N=C1\C=CC[N+]([O-])=C1 | · | -21 | · | 1 | · | -3 | · | · | · | ·
CCOC(=O)c1c(C)n(C)c2cc(Br)c(C)cc12 | i | -11 | i | 0 | 3 | 0 | · | · | · | ·
COc1cccc(OC)c1C(=O)Nc1cc(Cl)ccc1N1CCOCC1 | i | -10 | i | 1 | 0 | 9 | i | i | -1 | -9
O=C(Cn1c(=O)n(CCCCC(=O)NC2CCCC2)c(=O)c2ccccc21)NCCC1=CCCCC1 | i | -7 | 100* | 0 | 0 | 3 | i | i | -0.82 | -3
CCOc1ccc(Br)cc1S(=O)(=O)NC1CCCC1 | i | -11 | · | 0 | 1 | 6 | · | · | · | ·
Cc1ccc2cc(C#N)c(NCCCNC(=O)C3CCCO3)nc2c1 (stereo not given) | i | 6 | 25* | 0 | -1 | -3 | i | i | -1 | -8

Screening results deposited in PubChem by several laboratories.
